PubChem BioAssay AID2202241 (National Center for Advancing Translational Sciences (NCATS), 2025)
Active and inactive are the calls of the source. The rule behind the calls is not given here. Square brackets hold non-standard residues; d marks the D form. Peptide text beside a SMILES is read from it. Dolaproine = CO[C@@H]([C@@H]1CCCN1)[C@@H](C)C(=O)O; Dil = CC[C@H](C)[C@H](NC)[C@@H](CC(=O)O)OC; NMeV = CN[C@H](C(=O)O)C(C)C

Assay: Identification of antibody-drug conjugate (ADC) payloads which are substrates of ATP-binding cassette drug efflux transporters: cell line panel data
Conditions: 99 cancer cell line panel, CellTiter-Glo viability, 48 h; stronger effect = lower value
Description: Antibody-drug conjugates (ADCs) feature an antibody recognizing a specific protein joined to a potent toxic payload. Numerous antibody-drug conjugates have received FDA approval; however, clinical resistance arises. Resistance mechanisms include decreased expression or mutation of the antibody target, impaired payload release, or increased expression of ATP-binding cassette (ABC) efflux transporters associated with multidrug resistance. We therefore sought to characterize the activity of ADC payloads across a broad set of cancer cell lines. We performed a high-throughput screen with 27 common ADC payloads against a panel of 99 cell lines to assess sensitivity to various payloads. Duocarmycin DM and PNU-159682 were exquisitely toxic across the panel of cancer cell lines of varying origins. These findings highlight the potentially broad applicability of Duocarmycin DM and PNU-159682 as ADC payloads in future ADC development.
Compounds were sourced from Levena Biopharma (San Diego, CA), Selleck Chem (Houston, TX), ChemieTek (Indianapolis, IN), or Microsource Discovery Systems (Gaylordsville, CT). Cell line sources and culture conditions were as follows: CAL-27 (ATCC: CRL-2095) and Hs 766T (ATCC: HTB-134) were grown in DMEM media +10% FBS. RKO (ATCC: CRL-2577), A-427 (ATCC: […]), BT-20 (ATCC: HTB-19), Detroit562 (ATCC: CCL-138), HARA-B (Cytion: 300465), PA-1 (ATCC: CRL-1572), TCCSUP (ATCC: […]), UM-UC-3 (ATCC: CRL-1749), and WI-38 (ATCC: CCL-75) were grown in EMEM media +10% FBS. AGS (ATCC: CRL-1739) was grown in F12K media +10% FBS. JJN-3 (DSMZ: ACC 541) was grown in IMDM media +20% FBS. 769-P (ATCC: CRL-1933), 786-O (ATCC: CRL-1932), A-375 (ATCC: CRL-1619), A-431 (ATCC: CRL-1555), A-549 (ATCC: CCL-185), A2780 (Cytion: 300491), ACHN (ATCC: CRL-1611), BT-474 (ATCC: HTB-20), BT-549 (ATCC: HTB-122), CCRF-CEM (ATCC: CCL-119), Daudi (ATCC: CCL-213), HaCaT (Cytion: 300493), HCC38 (ATCC: CRL-2314), HCC827 (ATCC: CRL-2868), HCT15 (ATCC: CCL-225), HEL 92.1.7 (ATCC: TIB-180), Hs 352.Sk (ATCC: CRL-7250), Hs578T (ATCC: HTB-126), HT-1080 (ATCC: CCL-121), HuCC-T1 (Riken Bioresource Center: RCB1960), HuP-T3 (DSMZ: ACC 259), HuP-T4 (DSMZ: ACC 223), IM-9 (ATCC: CCL-159), JJ012 (Gift: Karina Galoian (University of Miami)), JM-1 (ATCC: CRL-10423), K-562 (ATCC: CCL-243), Kasumi-3 (ATCC: CRL-2725), KMS-12-BM (DSMZ: ACC 551), LOUCY (ATCC: CRL-2629), LoVo (ATCC: CCL-229), MCF-7 (ATCC: HTB-22), MDA-MB-231 (ATCC: HTB-26), MDA-MB-436 (ATCC: HTB-130), MDA-MB-468 (ATCC: HTB-132), MIA PaCa-2 (ATCC: CRL-1420), MM1.R (ATCC: CRL-2975), MM1.S (ATCC: CRL-2974), NALM-6 (ATCC: CRL-3273), NCI-H1299 (ATCC: CRL-5803), NCI-H1355 (ATCC: CRL-5865), NCI-H1395 (ATCC: CRL-5868), NCI-H1437 (ATCC: CRL-5872), NCI-H2122 (ATCC: CRL-5985), NCI-H2170 (ATCC: CRL-5928), NCI-H226 (ATCC: CRL-5826), NCI-H23 (ATCC: CRL-5800), NCI-H322M (NIH: NCI-60), NCI-H460 (ATCC: HTB-177), NCI-H522 (ATCC: CRL-5810), NCI-H929 (ATCC: CRL-3580), NIH 3T3 (ATCC: CRL-1658), OCI-M2 (DSMZ: ACC 619), OPM-2 (DSMZ: ACCC 50), OVCAR-3 (ATCC: HTB-161), OVCAR-4 (Gift: Phil Lorenzi MD Anderson), OVCAR-8 (Gift: Phil Lorenzi MD Anderson), Panc 10.05 (ATCC: CRL-2547), PANC-1 (ATCC: CRL-1469), Pfeiffer (ATCC: CRL-2632), PL45 (ATCC: CRL-2558), PSN1 (ATCC: CRL-3211), Raji (ATCC: CCL-86), RD (Gift: Mari Yohe NCI), RPMI-8226 (ATCC: CRM-CCL-155), RS4;11 (ATCC: CRL-1873), SK-BR-3 (ATCC: HTB-30), SK-MEL-28 (ATCC: HTB-72), SMS-CTR (Gift: Mari Yohe NCI), SNU-16 (ATCC: CRL-5974), SU-DHL-8 (ATCC: CRL-2961), SU.86.86 (ATCC: CRL-1837), SW1990 (ATCC: CRL-2172), SW403 (ATCC: CCL-230), SW480 (ATCC: CCL-228), SW579 (ATCC: HTB-107), T-47D (ATCC: HTB-133), T24 (ATCC: HTB-4), and U-937 (ATCC: CRL-1593.2) were grown in RPMI +10% FBS. U266B1 (ATCC: TIB-196) were grown in RPMI +15% FBS. ME-1 (ATCC: HB-119), MOLM-13 (DSMZ: ACC 554), AMO1 (DSMZ: ACC 538), MOLP-8 (DSMZ: ACC 569), MV4-11 (ATCC: CRL-9591), PL-21 (DSMZ: ACC 536), and L-363 (DSMZ: ACC 49) were grown in RPMI +20% FBS. […]
In the case of `COc1cc2cc(c1Cl)N(C)C(=O)C[C@H](O)[C@]1(C)O[C@H]1[C@H](C)C1C[C@@](O)(NC(=O)O1)[C@H](OC)/C=C/C=C(\C)C2`, the viability AUC is reported as 1010 (active). With `CN(C)CCOc1ccc2[nH]c(C(=O)N3C[C@@H](CCl)c4c3cc(O)c3ccccc43)cc2c1` the viability AUC was 514 (active). In the case of `CC(C)(C)OC(=O)Nc1ccc2[nH]c(C(=O)N3C[C@@H](CCl)c4c3cc(O)c3ccccc43)cc2c1`, the viability AUC is reported as 645 (active). In the case of `CCN[C@H]1CO[C@@H](O[C@H]2[C@H](O[C@H]3C#C/C=C\C#C[C@]4(O)CC(=O)C(NC(=O)OC)=C3/C4=C\CSSSC)O[C@H](C)[C@@H](NO[C@H]3C[C@H](O)[C@H](SC(=O)c4c(C)c(I)c(O[C@@H]5O[C@@H](C)[C@H](O)[C@@H](OC)[C@H]5O)c(OC)c4OC)[C@@H](C)O3)[C@@H]2O)C[C@@H]1OC`, the viability AUC is reported as 635 (active). With `COC(=O)c1cc2c3c(cc(O)c2[nH]1)N(C(=O)c1cc2cc(OC)c(OC)c(OC)c2[nH]1)CC3CCl` (stereo unspecified) the viability AUC was 651 (active). With `CC[C@H](C)[C@@H]([C@H](N)CC(=O)N1CCC[C@H]1[C@H](OC)[C@@H](C)C(=O)N[C@@H](Cc1ccccc1)c1nccs1)N(C)C(=O)[C@@H](NC(=O)[C@@H](NC)C(C)C)C(C)C` the viability AUC was 738 (active). With `CCN(C(C)=O)[C@H]1CO[C@@H](O[C@H]2[C@H](O[C@H]3C#C/C=C\C#C[C@]4(O)CC(=O)C(NC(=O)OC)=C3/C4=C\CSSSC)O[C@H](C)[C@@H](NO[C@H]3C[C@H](O)[C@H](SC(=O)c4c(C)c(I)c(O[C@@H]5O[C@@H](C)[C@H](O)[C@@H](OC)[C@H]5O)c(OC)c4OC)[C@@H](C)O3)[C@@H]2O)C[C@@H]1OC` the viability AUC was 700 (active). For `COc1cccc2c1C(=O)c1c(O)c3c(c(O)c1C2=O)C[C@@](O)(C(=O)CO)C[C@@H]3O[C@H]1C[C@H]2[C@H](O[C@@H]3[C@@H](OC)OCCN32)[C@H](C)O1`, the viability AUC was 549 (active). For `CC[C@H](C)[C@@H]([C@@H](CC(=O)N1CCC[C@H]1[C@H](OC)[C@@H](C)C(=O)N[C@@H](Cc1ccccc1)C(=O)O)OC)N(C)C(=O)[C@@H](NC(=O)[C@@H](NC)C(C)C)C(C)C` (H-[NMeV]V[Dil][Dolaproine]F-OH), the viability AUC was 938 (active). With `COc1ccc(C2=CN3C(=O)c4cc(OC)c(OCCCOc5cc6c(cc5OC)C(=O)N5C=C(c7ccc(N)cc7)C[C@@H]5C=N6)cc4N=C[C@H]3C2)cc1` the viability AUC was 762 (active). With `CC[C@H](C)[C@@H]([C@H](N)CC(=O)N1CCC[C@H]1[C@H](OC)[C@@H](C)C(=O)N[C@@H](Cc1ccccc1)c1nccs1)N(C)C(=O)[C@@H](NC(=O)[C@H](C(C)C)N(C)C)C(C)C` the viability AUC was 769 (active).
